A short description of this test: A549 cell viability effects, profiling panel, calcein-AM fluorescence, 48 h, basal (AID 1162). Note: test concentration not given here. The following applies: higher = more signal.
`COc1ccc(C#Cc2ccc3c(c2)[C@]2(C(=O)N3)[C@H](c3ccc(O)cc3)N3[C@H](c4ccccc4)[C@H](c4ccccc4)OC(=O)[C@H]3[C@@H]2C(=O)O)cc1`: the z-score was -0.884.
As to `COC(=O)[C@@]1(Cc2ccccc2)[C@H]2c3cc(C(=O)N(C)C)n(CCN4CNCC4=O)c3C[C@H]2CN1C(=O)c1ccccc1`, the z-score was 0.134.
The figure for `O=C1OCC=C[C@H]2OC34C=CCN(Cc5ccccc5)C(=O)[C@H]3N(CCCCCCO)C(=O)[C@@H]4[C@@H]12` (stereo not given in full) is 0.131; for `COc1cc2c(cc1OC)CN(C(=O)[C@@H]1[C@H]3C(=O)O[C@H](c4ccccc4)[C@H](c4ccccc4)N3[C@H](c3ccc(OCCO)cc3)[C@@]13C(=O)Nc1ccccc13)CC2` it is 1.47.
The figure for `COCCOC(=O)N1C(=O)[C@@]2(c3cc(C#CC4=CCCCC4)ccc31)[C@H](C(=O)N1CCCCCCC1)[C@H]1C(=O)O[C@H](c3ccccc3)[C@H](c3ccccc3)N1[C@@H]2c1ccc(O)cc1` is 0.868.
As for `C=CCC(OC(C)=O)[C@@H]1[C@@H](N(Cc2cc3ccccc3o2)C(=O)Cc2ccc(F)cc2)c2cc(OCCCO)ccc2N1C(=O)c1ccc2ccccc2c1` (stereo not given in full), the z-score was -0.0032.
The figure for `CCOC(=O)C[C@H]1[C@H](OC(=O)Cc2ccc3c(c2)OCO3)[C@@H](NC(=O)Cc2ccc(OC)cc2)c2cc(OCCCO)ccc2N1C(=O)c1ccc2ccccc2n1` is 2.47; for `COCCOC(=O)N1C(=O)[C@@]2(c3cc(C#Cc4ccc(OC)cc4)ccc31)[C@H](c1ccc(O)cc1)N1[C@H](c3ccccc3)[C@H](c3ccccc3)OC(=O)[C@H]1[C@@H]2C(=O)N1CCCCCCC1` it is 0.403.
For `COC(=O)[C@@]1(Cc2ccccc2)[C@H]2c3cc(C(=O)N(C)C)n(Cc4c(CO)[nH]cc(C)c4=O)c3C[C@H]2CN1C(=O)c1ccccc1`, the z-score is -0.218.
For `CN(C)C(=O)[C@]1(CCS(=O)(=O)c2ccccc2)N=C(c2ccc(OCCCO)cc2)O[C@@H]1c1ccccc1N=[N+]=[N-]`, the z-score was 1.12.
For `CCCCCCc1nc(-c2cc(C)c(OC)c(C)c2)c(C)c2c1[Si](C(C)C)(C(C)C)OC2`, the z-score was -0.499.
For the compound `CC(C)C[C@@H]1NC(=O)[C@@H]2C[C@H](C(=O)NCCCCCN)[C@H](c3ccc(O)cc3)N2C1=O`, the z-score is 0.0318.
`C[C@H]1NC(=O)[C@@]23C(=O)N[C@@H](Cc4ccccc4)C2[C@H](C)[C@@]2(C)O[C@H]2C3/C=C/C/C=C\CNC(=O)[C@H](Cc2ccccc2)NC1=O` (stereo not given in full): the z-score is -0.518.
Then `C=CC[C@]1(C(=O)NCCN2CCOCC2)N=C(c2ccc(OCCCO)cc2)O[C@H]1c1ccccc1CN=[N+]=[N-]`, with 0.779; and `O=C1O[C@H](c2ccccc2)[C@H](c2ccccc2)N2[C@H]1[C@@H](C(=O)Nc1nc3ccccc3s1)[C@]1(C(=O)Nc3ccccc31)[C@H]2c1ccc(OCCO)cc1`, with -0.52.
As to `CN1C(=O)C2C=CC(C(O)c3cccc(O)c3)N(Nc3ccccc3)C2C1=O` (stereo not given), the z-score was -0.501.
With `C=C(COC)/C(=C/C[C@H](OC(=O)c1ccncc1)c1ccccc1OCCO)c1cnc2ccccc2c1`, the z-score is 0.265.
Turning to `[N-]=[N+]=Nc1ccccc1[C@@H]1OC(c2ccc(OCCCO)cc2)=N[C@]1(Cc1ccccc1)C(=O)NCC(O)CO` (stereo not given in full), the z-score is -0.828.
Take `CCOc1cc(C(O)C2C=CC3C(=O)N(C)C(=O)C3N2Nc2ccccc2)ccc1O` (stereo not given): the z-score is -0.157.
As to `CCOC(=O)C1=C[C@@H](c2ccccc2)N(S(=O)(=O)c2ccc(C)cc2)[C@H]1c1ccccc1Cl`, the z-score is -0.968.
Then `COC(=O)c1c2oc(c1C(=O)OC)C(=O)N(Cc1ccccc1)Cc1cn(nn1)C[C@H](Cc1ccccc1)NC(=O)N[C@H](CO)CC2`, with 2.05; and `O=C(CS)NCCCCCNC(=O)[C@@H]1C[C@@H]2C(=O)N3CCC[C@H]3C(=O)N2[C@@H]1c1cccc(OCCO)c1`, with -0.174; and `C=C[C@@H](COC(C)=O)N(C(=O)OC(C)(C)C)S(=O)(=O)c1ccc(Br)cc1`, with 1.82.
The figure for `COc1cccc(/C=C/C=O)c1` is 0.482.
Turning to `COc1ccc(CN(C2=CC[C@@]3(C(N)=O)C(=O)C(Cl)=C(Cl)C(=O)[C@@]3(C#N)C2)S(=O)(=O)c2ccc(Br)cc2)cc1`, the z-score was 0.236.
As for `O=C1O[C@@H](c2ccccc2)[C@@H](c2ccccc2)N2[C@@H](c3ccc(O)cc3)[C@]3(C(=O)Nc4ccc(C#CC5=CCCCC5)cc43)[C@@H](C(=O)NC[C@H](O)c3ccccc3)[C@H]12`, the z-score was 0.0793.
Turning to `Cc1ccccc1C(O)C1C=CC2C(=O)N(C)C(=O)C2N1N(c1ccccc1)c1ccccc1` (stereo not given), the z-score was -0.665.
As for `CCOC(=O)[C@H]1[C@@H]2C(=O)N3CCC[C@H]3[C@H](O[Si](C(C)C)(C(C)C)C(C)C)[C@H]2C=C2CCN(S(=O)(=O)c3ccc(C)cc3)C[C@H]21`, the z-score is 0.487.
With `CC(CO)N1C(=O)[C@@H]2[C@H]3C(=O)OCC=C[C@H]3OC23C=CCN(C(C)(C)C)C(=O)[C@@H]13` (stereo not given in full), the z-score is -0.0702.
Regarding `O=C1C2C=CC(C(O)c3ccccc3)N(Nc3ccccc3F)C2C(=O)N1c1ccccc1` (stereo not given), the z-score is -0.826.
The figure for `COCCOC(=O)N1C(=O)[C@@]2(c3cc(C#CC4=CCCCC4)ccc31)[C@H](c1ccc(O)cc1)N1[C@H](c3ccccc3)[C@H](c3ccccc3)OC(=O)[C@H]1[C@@H]2C(=O)N1CCN(c2ncccn2)CC1` is -0.462.
In the case of `CC(C)C(=C=CC[C@H](O)c1cccc(OCCO)c1)C[C@H](O)c1cc(Cl)cc(Cl)c1O`, the z-score is -0.105.
`O=C(NCc1ccccc1)[C@@H]1c2ccccc2C(=O)N(Cc2ccccc2C(F)(F)F)[C@H]1c1ccc(CO)cc1`: the z-score is 0.369.
Then `CC(C)Cc1ccc(CN2CC[C@@H](NC(=O)Nc3ccccc3)C2)cc1`, with -4.11; and `CCC(CC)C(O)C1C=CC2C(=O)N(c3ccccc3)C(=O)C2N1Nc1ccc(C(C)C)cc1` (stereo not given), with -0.0442.
